Reference: PubChem BioAssay (Tox21)
Inconclusive results are not listed. Entries that show only a call come without a potency. Calls of active or inactive are those of the source. The call rests on the fitted dose curve; in most records, active means well fitted curve in the direction sought with a large enough effect in the repeat runs; inconclusive means weak or mixed curves; inactive means no such curve, though single readings can be large; an effect the other way counts as inactive or inconclusive.

biological target: Voltage-gated inwardly rectifying potassium channel KCNH2 (Homo sapiens) (UniProt Q12809); test: Human Ether-a-go-go-Related Gene (hERG) channel small molecule antagonists: fluorescence cell-based qHTS assay (AID 1671200); details: hERG-U2OS cells, FluxOR thallium flux fluorescence; series mostly up to 76.8 µM;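 further: hERG-expressing U2OS cells given a thallium stimulus after FluxOR II dye loading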
Sequence (Q12809 whole entry, looked up): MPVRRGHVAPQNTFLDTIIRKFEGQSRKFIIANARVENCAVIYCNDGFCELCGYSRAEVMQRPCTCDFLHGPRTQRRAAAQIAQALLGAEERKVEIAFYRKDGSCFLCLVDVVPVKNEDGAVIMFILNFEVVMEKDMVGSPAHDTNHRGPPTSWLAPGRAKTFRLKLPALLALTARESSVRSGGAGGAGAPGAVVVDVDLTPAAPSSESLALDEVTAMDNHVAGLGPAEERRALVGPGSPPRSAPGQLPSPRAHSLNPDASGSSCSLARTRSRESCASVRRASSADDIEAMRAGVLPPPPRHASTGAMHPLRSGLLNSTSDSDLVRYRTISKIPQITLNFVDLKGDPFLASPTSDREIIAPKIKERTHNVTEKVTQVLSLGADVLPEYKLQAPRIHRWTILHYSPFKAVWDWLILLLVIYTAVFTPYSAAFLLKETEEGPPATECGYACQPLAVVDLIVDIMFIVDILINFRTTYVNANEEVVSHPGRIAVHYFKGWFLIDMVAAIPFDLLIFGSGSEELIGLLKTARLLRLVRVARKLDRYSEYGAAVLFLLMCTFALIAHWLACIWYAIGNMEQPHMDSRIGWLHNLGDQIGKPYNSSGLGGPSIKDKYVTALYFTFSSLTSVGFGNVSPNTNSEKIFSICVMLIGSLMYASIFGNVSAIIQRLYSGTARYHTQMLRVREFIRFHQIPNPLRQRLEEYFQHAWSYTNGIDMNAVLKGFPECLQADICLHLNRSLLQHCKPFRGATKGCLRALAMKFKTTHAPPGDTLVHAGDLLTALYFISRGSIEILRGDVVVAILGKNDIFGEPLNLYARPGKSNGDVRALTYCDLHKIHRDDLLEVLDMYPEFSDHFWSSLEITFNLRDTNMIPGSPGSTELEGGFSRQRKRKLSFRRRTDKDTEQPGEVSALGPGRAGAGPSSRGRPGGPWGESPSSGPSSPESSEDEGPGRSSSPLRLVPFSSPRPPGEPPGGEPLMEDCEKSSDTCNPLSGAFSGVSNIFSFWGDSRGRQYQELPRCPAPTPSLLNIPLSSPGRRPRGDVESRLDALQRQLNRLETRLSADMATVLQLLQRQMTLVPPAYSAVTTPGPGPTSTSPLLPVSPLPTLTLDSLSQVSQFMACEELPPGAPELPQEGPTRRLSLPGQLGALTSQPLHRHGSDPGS
Procedure, shortened: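 First, 1000 cells per well are seeded and cultured overnight at 37 C. Next, FluxOR II dye is loaded for 1 h at room temperature, protected from light. After 10 more minutes, stimulus is added and fluorescence is read.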
Further: nearly all actives have a fitted effect of over 50% in size.

Compound | Potency
Nc1nnc(-c2cccc(Cl)c2Cl)c(N)n1 | inactive
O=C1O[C@@H]2[C@@H](O)[C@H](O)O[C@@H]2[C@H]1O | inactive
c1ccc2nccnc2c1 | inactive
CCCCCCCCC(=O)Cl | inactive
NNc1nnc(NN)c2ccccc12 | inactive
CCCCCCCCC1CCC(=O)O1 (stereo not given) | inactive
CC(C)CC(C)CC(C)CC(C)COC(=O)c1ccccc1C(=O)OCC(C)CC(C)CC(C)CC(C)C (stereo not given) | inactive
O=C(NCCN1CCOCC1)c1ccc(Cl)cc1 | inactive
CC(=O)OC(C)OC(=O)C(C)c1ccc(-c2ccccc2)c(F)c1 (stereo not given) | inactive
O=C(O)c1cc(Cl)cc([N+](=O)[O-])c1Cl | inactive
COC(=O)CCc1ccc(OCC(O)CNC(C)C)cc1 (stereo not given) | inactive
CC(C)c1ccc2cc(C(C)C)ccc2c1 | inactive
COC(=O)CCCCCCCC(=O)OC | inactive
CC(C)(C)c1n[nH]c(=S)n(N)c1=O | inactive
Cc1ccc2c(c1)OCC(=O)CO2 | inactive
CCN1CCc2nc(N)oc2CC1 | inactive
CCOCCOCCOCC | inactive
CCCCCCCCCC(C)=O | inactive

Compound | Potency
O=C(CS(=O)Cc1ccco1)NC/C=C\COc1cc(CN2CCCCC2)ccn1 (stereo not given) | inactive
C[C@@H](O)[C@H]1C(=O)N2C(C(=O)O)=C(SCCN=CN)C[C@H]12 | inactive
Nc1cccc(O)c1 | inactive
O=C1CCCC(=O)O1 | inactive
O=S(=O)(O)c1cc(O)c2ccc(Nc3ccccc3)cc2c1 | inactive
N#Cc1ccc(C(=O)O)cc1 | inactive
O=C(OCC1(COC(=O)c2cccnc2)CCCC(COC(=O)c2cccnc2)(COC(=O)c2cccnc2)C1O)c1cccnc1 | inactive
O=C1c2cccc3c2[C@H](CCC3)CN1[C@@H]1CN2CCC1CC2 | inactive
O=C(O)C(=O)Cc1ccccc1 | inactive
C=C(C)C(=O)OCc1ccccc1 | inactive
CC(=O)N[C@@H](CCC(=O)O)C(=O)O | inactive
C#CC(C)N(C)C(=O)Nc1ccc(Cl)cc1 (stereo not given) | inactive
COCCOCCOCCOCCO | inactive
CCCCCCCCCCl | inactive
O=S(=O)(O)c1ccc2cc(O)c(S(=O)(=O)O)cc2c1 | inactive
Nc1ncnc(Nc2ccccc2)n1 | inactive
CC(C)OC(=O)CCCCC(=O)OC(C)C | inactive
CCCC(=O)C(C)=O | inactive

biological target: Cytochrome P450 3A4 (Homo sapiens) (UniProt P08684); test: Cytochrome P450 Family 3 Subfamily A Member 4 (CYP3A4) small molecule antagonists: luciferase reporter qHTS assay (AID 1671201); details: P450-Glo CYP3A4 enzyme, luciferin luminescence, 1 h; series mostly up to 115 µM
Sequence (P08684 whole entry, looked up): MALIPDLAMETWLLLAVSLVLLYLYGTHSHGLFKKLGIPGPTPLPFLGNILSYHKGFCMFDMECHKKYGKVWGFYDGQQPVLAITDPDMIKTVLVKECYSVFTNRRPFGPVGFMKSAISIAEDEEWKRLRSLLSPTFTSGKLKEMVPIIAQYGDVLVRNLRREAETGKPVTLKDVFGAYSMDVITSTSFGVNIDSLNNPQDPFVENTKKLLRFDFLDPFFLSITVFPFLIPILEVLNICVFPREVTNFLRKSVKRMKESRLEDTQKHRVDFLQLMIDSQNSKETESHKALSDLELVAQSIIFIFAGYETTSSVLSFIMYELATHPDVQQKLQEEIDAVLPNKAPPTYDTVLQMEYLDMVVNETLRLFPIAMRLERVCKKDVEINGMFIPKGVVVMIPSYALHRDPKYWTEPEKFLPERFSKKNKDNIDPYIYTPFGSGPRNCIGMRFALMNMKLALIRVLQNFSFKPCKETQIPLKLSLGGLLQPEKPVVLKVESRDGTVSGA
Procedure, shortened: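 Enzyme and proluciferin substrate are mixed with test chemicals for 10 min, then NADPH regeneration system drives turnover for 1 h at room temperature. A detection reagent halts the reaction; luminescence after 20 min gives relative activity.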

Compound | Potency
O=C1O[C@@H]2[C@@H](O)[C@H](O)O[C@@H]2[C@H]1O | inactive
c1ccc2nccnc2c1 | inactive
CCCCCCCCC(=O)Cl | inactive
CCCCCCCCC1CCC(=O)O1 (stereo not given) | inactive
O=C(NCCN1CCOCC1)c1ccc(Cl)cc1 | inactive
CC(=O)OC(C)OC(=O)C(C)c1ccc(-c2ccccc2)c(F)c1 (stereo not given) | inactive
O=C(O)c1cc(Cl)cc([N+](=O)[O-])c1Cl | inactive
COC(=O)CCc1ccc(OCC(O)CNC(C)C)cc1 (stereo not given) | inactive
CC(C)c1ccc2cc(C(C)C)ccc2c1 | inactive
COC(=O)CCCCCCCC(=O)OC | inactive
CC(C)(C)c1n[nH]c(=S)n(N)c1=O | inactive
Cc1ccc2c(c1)OCC(=O)CO2 | inactive
CCN1CCc2nc(N)oc2CC1 | inactive
CCOCCOCCOCC | inactive
CCCCCCCCCC(C)=O | inactive
O=C(CS(=O)Cc1ccco1)NC/C=C\COc1cc(CN2CCCCC2)ccn1 (stereo not given) | inactive
C[C@@H](O)[C@H]1C(=O)N2C(C(=O)O)=C(SCCN=CN)C[C@H]12 | inactive
O=C1CCCC(=O)O1 | inactive
O=S(=O)(O)c1cc(O)c2ccc(Nc3ccccc3)cc2c1 | inactive
N#Cc1ccc(C(=O)O)cc1 | inactive
O=C(O)C(=O)Cc1ccccc1 | inactive
C=C(C)C(=O)OCc1ccccc1 | inactive
CC(=O)N[C@@H](CCC(=O)O)C(=O)O | inactive
C#CC(C)N(C)C(=O)Nc1ccc(Cl)cc1 (stereo not given) | inactive
COCCOCCOCCOCCO | inactive
CCCCCCCCCCl | inactive
O=S(=O)(O)c1ccc2cc(O)c(S(=O)(=O)O)cc2c1 | inactive
Nc1ncnc(Nc2ccccc2)n1 | inactive
CC(C)OC(=O)CCCCC(=O)OC(C)C | inactive
